Assay outcomes as filed in PubChem BioAssay.
PHOSPHO1 inh: PubChem AID 1565. Phosphoethanolamine/phosphocholine phosphatase (Homo sapiens), Q8TCT1. recombinant PHOSPHO1, absorbance phosphatase assay. inhibition, % at 13.3 µM. hit rate 1.1% among 290,000; in the data active = inhibition above about 60%
HDAC3 inh: HDAC3 deacetylase inhibitors, primary screen, biochemical, fluorescence, cell-free homogeneous; hit rate 0.15% among 320,000; inhibition, % at 8.3 µM; recombinant HDAC3, fluorogenic peptide/trypsin coupled; in the data active = inhibition above about 26%, passing the limit was not always enough
pCIP destab: p/CIP-EGFP fusion destabilizers, primary screen, fluorescence, F442A cells; hit rate 0.01% among 290,000; AID 1984, 2009; 16 h; Q05BA5; decrease of EGFP signal, % at 10 µM;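 active = EGFP signal decrease of at least 30% at 10 µM or well 3 SD below plate mean, unless failing retest; inactive = the rest, including hits failing retest or dose response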
PvdQ acylase: P. aeruginosa PvdQ acylase inhibitors, primary screen, biochemical, fluorescence, plate reader and imaging, single point; purified PvdQ acylase; hit rate 0.063% among 340,000; AID 488965, 2010; inhibition, % at 10 µM; in the data active = inhibition above about 30%, passing the limit was not always enough
GASC-1 inh: inhibitors of GASC-1 histone demethylase, primary screen, biochemical, fluorescence, DELFIA europium | hit rate 0.069% among 330,000 | AID 2099, 2009 | GST-JMJD2C(1-420) H3K9me3 demethylation | inhibition, % at 2.35 µM;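 active = more than half of a compound's replicate wells show inhibition beyond 50%, single wells judged on their own value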;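 note: signal counts dimethyl H3K9 product captured on neutravidin plate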
Target sequence (Q9H3R0 1-420 limits assumed): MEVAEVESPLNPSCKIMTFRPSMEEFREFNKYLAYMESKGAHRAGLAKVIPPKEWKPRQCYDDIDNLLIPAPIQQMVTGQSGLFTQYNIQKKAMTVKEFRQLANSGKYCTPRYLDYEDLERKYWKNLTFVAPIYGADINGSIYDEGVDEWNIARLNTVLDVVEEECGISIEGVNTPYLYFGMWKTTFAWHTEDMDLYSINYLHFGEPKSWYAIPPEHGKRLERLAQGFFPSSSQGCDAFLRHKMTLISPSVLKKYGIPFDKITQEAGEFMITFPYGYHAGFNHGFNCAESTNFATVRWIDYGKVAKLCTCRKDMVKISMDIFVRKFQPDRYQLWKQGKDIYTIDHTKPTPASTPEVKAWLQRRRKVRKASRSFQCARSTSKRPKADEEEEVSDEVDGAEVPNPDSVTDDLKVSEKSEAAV
SUMO Mot1 rescue: yeast Mot1-301 growth rescue at high temperature, primary screen, SUMOylation pathway inhibitor project, S. cerevisiae, ATP luminescence, 38.5C. S. cerevisiae Mot1-301 growth rescue; percent above DMSO median, 100 means doubled. growth rescue, % at 18.8 µM. hit rate 1% among 320,000;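 active = every valid replicate shows activation above 250% relative to neutral control wells; inactive = the rest, any valid replicate at or below 250%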
Mot1 SUMO dose: growth restoration of Mot1-301 yeast on galactose, dose response, SUMO pathway inhibitor project, whole organism, S. cerevisiae, ATP luminescence, cherry-picked samples. shares compounds with SUMO Mot1 rescue. S. cerevisiae Mot1-301 galactose growth, 24 h; -100 = growth of slx-deleted rescue strain. growth activity, percent, % at 42 µM. 2,300 tested, under 10 active. AID 493004, 2010;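 active = Signal drops as the depositor expects, and the fitted half-maximal dose is no more than ten times the top valid tested dose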;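 note: more negative values mean stronger growth rescue toward the control strain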
Of the large screens only hits and unclear results are named; the others gave an inactive call (follow-up assays come after a bar, where shown). Sampled rows, rich in hits. Any-hit rate of the full collection: about 2.2%.

CCOc1ccc(CNC(=S)N/N=C/c2ccncc2)cc1	none
Cc1ccc2c(c1)C(=O)N1[C@H]3c4cc(C)ccc4OC[C@@H]3[C@H](c3ccccc3)[C@]1(C)C(=O)N2	none (no result: PHOSPHO1 inh, pCIP destab)
CCOC(=O)c1sc2ncn(C(CC)C(=O)OCC)c(=O)c2c1C (stereo not drawn)	SUMO Mot1 rescue 592 | Mot1 SUMO dose inactive
Cc1nc2ccccc2c(C)c1CC(=O)OC(C)C(=O)NC1(C#N)CCCCC1 (stereo not drawn)	none (no result: PHOSPHO1 inh, pCIP destab)
O=C(Nc1cccc(S(=O)(=O)N2CCCCC2)c1)c1ccco1	none (no result: PHOSPHO1 inh, pCIP destab)
COc1cc(CCN2C(=O)N[C@@H](CCc3ccccc3)C(C(C)=O)=C2C)cc(OC)c1OC	none (no result: PvdQ acylase)
O=C(NCc1ccccc1)c1cccc(COc2cccc(Cl)c2)c1	none
COc1ccc(S(=O)(=O)NC(C)C(=O)NCc2ccccn2)cc1Cl (stereo not drawn)	SUMO Mot1 rescue 385.8 | Mot1 SUMO dose inactive
Cn1c(=O)c2c(nc(N/N=C/c3ccc(OC(=O)c4ccco4)cc3)n2Cc2ccccc2Cl)n(C)c1=O	SUMO Mot1 rescue active | Mot1 SUMO dose inactive
CCN(CC)CC(=O)Nc1ccc(Oc2ccc(NC(=O)CN(CC)CC)cc2)cc1	SUMO Mot1 rescue 371.2 | Mot1 SUMO dose inactive
O=C(CCCSc1ccc(Cl)cc1)Nc1cc(S(=O)(=O)N2CCOCC2)ccc1O	none (no result: PHOSPHO1 inh, pCIP destab)
Cc1ccc2cc(C3C(C#N)=C(N)Oc4c3ccc3cccnc43)c(=O)[nH]c2c1 (stereo not drawn)	none
CC(=O)c1ccc(NC(=O)CSc2nnc(-c3ccco3)o2)cc1	SUMO Mot1 rescue 426 | Mot1 SUMO dose inactive
CN(C)S(=O)(=O)c1ccc(C(=O)/C=C/c2cccnc2)cc1	SUMO Mot1 rescue 644 | Mot1 SUMO dose inactive
C[C@@]12C(=O)Nc3ccc(F)cc3C(=O)N1[C@H]1c3cc(Cl)ccc3OC[C@@H]1[C@@H]2c1ccccc1	SUMO Mot1 rescue 409.1 (no result: PHOSPHO1 inh, pCIP destab) | Mot1 SUMO dose inactive
Cc1ccc(C2=NN(CC(=O)NCCN(C)C)C(=O)CC2)cc1	none
c1ccc(-n2cnnc2SCc2cn3ccsc3n2)cc1	none
CCOc1ccc(/C=N/NC(=O)c2ccc(CSc3nc4ccccc4[nH]3)cc2)cc1	SUMO Mot1 rescue 508 | Mot1 SUMO dose inactive
CCc1cc(C(=O)NNC(=S)NC2CCCCC2)cs1	none
Cc1[nH]c(C)c(S(=O)(=O)NCC(C)c2ccccc2)c1C(=O)N1CCCCC1 (stereo not drawn)	SUMO Mot1 rescue 497 | Mot1 SUMO dose inactive
CCN(CC)C(=O)Cn1c(=O)n(CCCC(=O)NCc2ccccc2)c(=O)c2sccc21	SUMO Mot1 rescue 539 | Mot1 SUMO dose inactive
Cc1cc(C)c(NC(=O)CN(C)C(=O)CNC(=O)c2cccs2)c(C)c1	none (no result: PHOSPHO1 inh, pCIP destab)
O=C(NCc1ccccc1Cl)C1CCC(=O)N(CCCN2CCCC2=O)C1 (stereo not drawn)	none
c1ccc2c(c1)[nH]c1c(N3CCN(C4CCCCC4)CC3)ncnc12	SUMO Mot1 rescue 739 (no result: PHOSPHO1 inh, pCIP destab) | Mot1 SUMO dose inactive
COc1ccc(S(=O)(=O)N2CCCOC2CNC(=O)C(=O)NCCc2ccco2)cc1C (stereo not drawn)	none
COc1ccccc1CNC(=O)C1CCN(S(=O)(=O)c2ccc3c(c2)C(C)(C)C(=O)N3C)CC1	none
CS(=O)(=O)N(CC(=O)NCCSCc1ccccc1)c1ccc2c(c1)OCO2	SUMO Mot1 rescue active | Mot1 SUMO dose inactive
COC(=O)c1ccc(-n2nnnc2SCC(=O)Nc2ccccc2F)cc1	none
COc1ccc(CNC(=S)N/N=C/c2ccncc2)cc1	none
CCOc1ccc(S(=O)(=O)N2CCC(C(=O)NCCc3ccc(OC)c(OC)c3)CC2)cc1	none
O=C(N/N=C/c1cc(Br)cs1)c1ccccc1[N+](=O)[O-]	none
O=C(Nc1ccc(Cl)cc1)N1CCC(c2nc(-c3ccc(F)cc3)no2)CC1	SUMO Mot1 rescue active | Mot1 SUMO dose inactive
COc1ccc(N2CCN(C(=O)Cn3nnc(-c4ccc(OC)c(OC)c4)n3)CC2)cc1	SUMO Mot1 rescue 385 | Mot1 SUMO dose inactive
Cc1ccccc1C(=O)NNC(=S)Nc1cccc(C(F)(F)F)c1	SUMO Mot1 rescue 405 (no result: HDAC3 inh) | Mot1 SUMO dose inactive
O=C(O)CNC(=O)C1COc2ccccc2O1 (stereo not drawn)	none
O=c1c(-c2nc3ccccc3s2)cccn1Cc1ccc(Cl)c(Cl)c1	none
COc1cc(NC(=S)N2CCN(C(=O)C3CCCO3)CC2)c(OC)cc1Cl (stereo not drawn)	SUMO Mot1 rescue 370.0 | Mot1 SUMO dose inactive
